This note sets out measurements from PubChem BioAssay.

The source made the active and inactive calls. Unless noted, the rule behind the calls is not given here.

Experiment [1] is described as follows: anti-His antibody binders, primary screen, artefact control for SMM control protein annotation, biochemical, small-molecule microarray, 635 nm fluorescence (AID 1128).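 Note: score merges feature fluorescence with signal-to-noise for each printed compound spot.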 The settings on record: anti-His Alexa647 antibody binding, higher = more signal.
Experiment [2] has as its system Human papillomavirus type 1a E7 protein (residues 1-88). Description: HPV1a E7 small-molecule binders, primary screen, biochemical, small-molecule microarray, residues 1-88, 635 nm (AID 1129). The note with it: small-molecule microarray binding, fluorescence 635 nm; higher = more signal.
Experiment [3] addresses Focal adhesion kinase 1 (Homo sapiens) (UniProt Q05397). Description: small-molecule microarray binders of FAK, primary screen, biochemical, 635/667 nm fluorescence, BSA, DTT (AID 1130).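 Note: composite of spot emission at 667 nm and signal to noise over triplicate slides.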 The note with it: PTK2 binding, 635 nm fluorescence, higher = more signal.
For experiment [4], the system named is Fibrinogen (Alexa647-labelled). Description: fibrinogen binders on compound microarrays, profiling panel, artefact control for SMM control-protein annotation, biochemical, small-molecule microarray, 635/667 nm fluorescence (AID 1131).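 Note: z-score merges 667 nm fluorescence with per-spot signal-to-noise over triplicate slides.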 The note with it: fibrinogen-A647 binding fluorescence, higher = more signal.
The target of experiment [5] is Follistatin (Homo sapiens) (UniProt P19883). As to the kind of experiment: follistatin binders on small-molecule microarrays, primary screen, biochemical, small-molecule microarray, 635/667 nm fluorescence (AID 1132). The settings on record: FST binding, 635 nm fluorescence, higher = more signal.
The target in experiment [6] is Fibroblast growth factor 2 (Homo sapiens) (UniProt P09038). Description: FGF2 binders on small-molecule microarrays, primary screen, biochemical, small-molecule microarray, 635/667 nm fluorescence (AID 1133). The settings on record: small-molecule microarray binding, FGF2, fluorescence 635/667; higher = more signal.
Experiment [7] can be described thus: mitochondrial membrane potential change in A549 cells, profiling panel, cell-based, JC-1 fluorescence, basal, 24 h, 100 nL (AID 1138).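 Note: A549 lung adenocarcinoma cells under basal conditions with no added stimulus; test concentration not given here.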 The settings on record: higher = more signal.
Experiment [8] relates to Lefty1. Description: Lefty1 binders on small-molecule microarrays, primary screen, biochemical, small-molecule microarray, 635/667 nm fluorescence (AID 1139). The settings on record: small-molecule microarray binding, fluorescence 635/667; higher = more signal.
For experiment [9], the system named is wheat germ agglutinin (Triticum aestivum), Alexa647-labelled. Description: wheat germ agglutinin binders on compound microarrays, profiling panel, artefact control for SMM control-protein annotation, biochemical, small-molecule microarray, 635/667 nm fluorescence (AID 1140).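 Note: score merges 667 nm feature emission with signal to noise over triplicate slides.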 The settings on record: WGA-A647 binding, 635 nm fluorescence, higher = more signal.
For experiment [10], the target named is Luciferin 4-monooxygenase (Photinus pyralis) (UniProt P08659). Description: firefly luciferase enzyme inhibitors, primary screen, biochemical, luminescence, purified enzyme, 2006 set (AID 1141).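 Note: cell-free assay with purified firefly luciferase at 100 ng per well in PBS; test concentration not given here.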 The settings on record: SteadyGlo luminescence, 30 min, higher = more signal, called active from +8 up or from −8 down.
In experiment [11] the test system is Wnt5a (protein binding on small-molecule microarray). Description: Wnt5a binders on small-molecule microarray, primary screen, biophysical, 635/667 nm fluorescence (AID 1142).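 Note: fluorescence read at 667 nm with signal to noise per printed feature.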 The settings on record: 635 nm fluorescence, higher = more signal.
Experiment [12] is described as follows: cell viability in Huh7 cells, primary screen, cytotoxicity control for HCV replication inhibitor project, CellTiter-Glo luminescence, basal, 48 h (AID 1143).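 Note: Huh7 hepatoma cells carrying a hepatitis C replication reporter with no stimulus; test concentration not given here.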 The settings on record: Huh7 HCV replicon, higher = more signal, called active from +8 up or from −8 down. On the technique in general: ATP-based viability assays read luminescence as a measure of living cells.

Experiment [13] can be described thus: P. aeruginosa biofilm formation inhibitors, primary screen, PAO1 strain, BacTiter-Glo luminescence, LB-PBS (AID 1144). The note with it: 12 h, higher = more signal.
The nature of experiment [14]: CREB reporter modulators without forskolin, primary screen, cell-based, PC12, CRE-LacZ reporter, unstimulated (AID 1145). The note with it: no forskolin, luminescence, 4.5 h, higher = more signal, called active from +8 up or from −8 down.
Experiment [15] can be described thus: CREB reporter modulators under forskolin, primary screen, cell-based, PC12, CRE-LacZ reporter, forskolin-stimulated (AID 1146).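 Note: PC12 cells with 6xCRE LacZ reporter stimulated by forskolin 10 µM; beta-galactosidase reporter signal reflecting CREB driven transcription.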 The note with it: luminescence, 4.5 h, higher = more signal, called active from +8 up or from −8 down.
The target in experiment [16] is Streptavidin (Streptomyces avidinii) (UniProt P22629). Description: streptavidin binders on small-molecule microarray, primary screen, artefact control for SMM compound annotation, biophysical, 635/667 nm fluorescence (AID 1147).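 Note: signal reflects streptavidin binding to arrayed compounds as a control protein.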 The note with it: streptavidin binding, higher = more signal.
Experiment [17] in a line: small-molecule binders of probe aInhba, primary screen, biochemical, small-molecule microarray, 635/667 nm fluorescence (AID 1148).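 Note: score merges 667nm spot fluorescence with signal-to-noise for antibody binding to printed compounds.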 The settings on record: higher = more signal.
For experiment [18], the target named is Torsin-1A (Homo sapiens) (UniProt O14656). Description: torsin A binders from cell lysate, primary screen, small-molecule microarray, wild-type, 635/667 nm (AID 1149). The settings on record: COS7 hTOR1A-WT lysate, 635 nm fluorescence, higher = more signal.
Experiment [19] shares this target. As to the kind of experiment: small-molecule binders of mutant TOR1A in lysate, primary screen, cell lysate, small-molecule microarray, COS7 lysate, 635/667 nm fluorescence (AID 1150).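 Note: score pools 667 nm emission and signal to noise measuring lysate protein binding.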 The settings on record: COS7 hTOR1A mutant lysate, 635 nm fluorescence, higher = more signal.
In experiment [20] the test system is Sonic hedgehog protein (Shh). As to the kind of experiment: small-molecule binders of Shh protein, primary screen, biochemical, small-molecule microarray, 635/667 nm fluorescence (AID 1151).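 Note: Shh protein binding to compounds spotted on small-molecule microarray slides; score combines spot fluorescence intensity with signal-to-noise across triplicate slides.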 The note with it: small-molecule microarray binding, 635 nm fluorescence; higher = more signal.

Chain of Follistatin (Homo sapiens) (P19883 whole entry, looked up): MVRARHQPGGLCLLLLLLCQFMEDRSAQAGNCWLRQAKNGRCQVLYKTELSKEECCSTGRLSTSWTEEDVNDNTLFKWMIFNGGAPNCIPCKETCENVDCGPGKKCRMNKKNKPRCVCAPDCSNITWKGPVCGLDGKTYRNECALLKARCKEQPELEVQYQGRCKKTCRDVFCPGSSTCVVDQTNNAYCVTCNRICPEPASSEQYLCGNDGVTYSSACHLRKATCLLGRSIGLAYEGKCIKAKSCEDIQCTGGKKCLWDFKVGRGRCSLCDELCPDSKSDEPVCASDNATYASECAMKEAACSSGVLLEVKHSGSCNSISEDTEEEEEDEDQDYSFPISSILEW
Chain of Streptavidin (Streptomyces avidinii) (P22629 whole entry, looked up): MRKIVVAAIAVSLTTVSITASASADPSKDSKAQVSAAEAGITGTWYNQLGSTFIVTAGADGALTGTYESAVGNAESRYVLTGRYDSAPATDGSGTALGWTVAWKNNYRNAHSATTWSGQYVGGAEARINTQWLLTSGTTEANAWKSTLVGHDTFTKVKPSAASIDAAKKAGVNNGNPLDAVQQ
Chain of Focal adhesion kinase 1 (Homo sapiens) (Q05397 whole entry, looked up): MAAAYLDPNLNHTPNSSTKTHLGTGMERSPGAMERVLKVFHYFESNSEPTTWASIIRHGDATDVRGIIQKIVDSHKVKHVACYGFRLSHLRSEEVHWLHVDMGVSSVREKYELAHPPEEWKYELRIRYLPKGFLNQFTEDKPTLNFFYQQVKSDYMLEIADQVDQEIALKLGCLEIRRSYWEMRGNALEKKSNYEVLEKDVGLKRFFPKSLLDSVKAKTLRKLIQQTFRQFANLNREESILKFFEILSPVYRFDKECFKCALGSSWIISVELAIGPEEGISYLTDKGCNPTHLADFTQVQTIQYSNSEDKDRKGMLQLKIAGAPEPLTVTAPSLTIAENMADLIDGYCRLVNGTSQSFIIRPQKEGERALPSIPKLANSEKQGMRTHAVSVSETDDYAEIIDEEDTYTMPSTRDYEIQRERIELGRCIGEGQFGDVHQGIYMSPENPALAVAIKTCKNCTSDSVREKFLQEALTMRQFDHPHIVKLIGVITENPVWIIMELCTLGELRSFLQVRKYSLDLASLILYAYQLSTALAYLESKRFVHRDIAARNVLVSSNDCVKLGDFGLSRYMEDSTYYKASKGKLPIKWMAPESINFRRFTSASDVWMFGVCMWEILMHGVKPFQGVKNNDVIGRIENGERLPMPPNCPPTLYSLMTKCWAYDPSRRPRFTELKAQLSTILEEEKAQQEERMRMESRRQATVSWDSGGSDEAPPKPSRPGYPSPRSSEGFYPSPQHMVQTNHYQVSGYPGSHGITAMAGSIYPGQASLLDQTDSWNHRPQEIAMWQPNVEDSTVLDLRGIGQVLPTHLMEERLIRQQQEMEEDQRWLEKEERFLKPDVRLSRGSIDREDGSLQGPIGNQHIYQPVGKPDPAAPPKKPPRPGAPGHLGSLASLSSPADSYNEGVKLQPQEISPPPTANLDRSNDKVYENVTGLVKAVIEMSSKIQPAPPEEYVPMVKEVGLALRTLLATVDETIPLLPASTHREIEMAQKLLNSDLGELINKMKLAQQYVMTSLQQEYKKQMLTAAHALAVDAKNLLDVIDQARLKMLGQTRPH
Chain of Fibroblast growth factor 2 (Homo sapiens) (P09038 whole entry, looked up): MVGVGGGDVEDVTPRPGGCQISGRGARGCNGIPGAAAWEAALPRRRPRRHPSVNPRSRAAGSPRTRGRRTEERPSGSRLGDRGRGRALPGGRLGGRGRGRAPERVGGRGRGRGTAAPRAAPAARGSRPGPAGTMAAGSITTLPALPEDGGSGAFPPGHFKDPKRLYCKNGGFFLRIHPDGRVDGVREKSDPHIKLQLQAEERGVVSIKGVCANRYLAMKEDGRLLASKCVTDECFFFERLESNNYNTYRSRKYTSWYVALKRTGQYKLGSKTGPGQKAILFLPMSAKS
Chain of Torsin-1A (Homo sapiens) (O14656 whole entry, looked up): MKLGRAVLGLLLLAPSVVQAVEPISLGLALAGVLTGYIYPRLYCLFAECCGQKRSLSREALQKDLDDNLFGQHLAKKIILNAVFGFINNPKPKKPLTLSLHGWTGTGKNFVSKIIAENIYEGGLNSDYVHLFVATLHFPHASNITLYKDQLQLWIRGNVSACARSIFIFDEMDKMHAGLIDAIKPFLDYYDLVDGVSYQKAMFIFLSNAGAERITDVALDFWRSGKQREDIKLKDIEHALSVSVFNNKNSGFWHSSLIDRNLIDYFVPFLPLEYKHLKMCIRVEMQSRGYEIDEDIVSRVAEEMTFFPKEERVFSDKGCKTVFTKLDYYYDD
Chain of Luciferin 4-monooxygenase (Photinus pyralis) (P08659 whole entry, looked up): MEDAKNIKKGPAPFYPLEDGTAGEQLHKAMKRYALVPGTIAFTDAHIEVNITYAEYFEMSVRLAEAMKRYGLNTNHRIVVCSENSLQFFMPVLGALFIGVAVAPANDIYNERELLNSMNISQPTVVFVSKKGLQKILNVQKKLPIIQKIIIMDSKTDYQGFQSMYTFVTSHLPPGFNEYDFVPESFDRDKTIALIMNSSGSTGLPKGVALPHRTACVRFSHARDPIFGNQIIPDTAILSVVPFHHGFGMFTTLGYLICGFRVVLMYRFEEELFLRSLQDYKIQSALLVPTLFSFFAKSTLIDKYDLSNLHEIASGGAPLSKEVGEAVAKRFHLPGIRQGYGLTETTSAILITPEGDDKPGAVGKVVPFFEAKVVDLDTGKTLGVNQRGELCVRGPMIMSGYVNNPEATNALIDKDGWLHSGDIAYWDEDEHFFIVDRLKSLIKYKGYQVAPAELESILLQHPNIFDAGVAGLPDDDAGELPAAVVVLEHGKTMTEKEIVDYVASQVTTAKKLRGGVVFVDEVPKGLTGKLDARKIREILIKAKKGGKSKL

As to `CC(C)N1C(=O)c2ccccc2[C@](C)(C(=O)NCCCN(C)C)[C@@H]1c1ccc(CO)cc1`, the composite z-score in [1] is -0.439; in [2] it was 0.717; in experiment [3], 2.34; in experiment [4], 0.562; in experiment [5], -0.106; in [6] it was -0.224. Further, the composite z-score in experiment [8] is -0.573; in experiment [9], 0.231; in experiment [11], -0.265; in [16] it was 0.578; in [17], -0.204; in [18], 3.98. Also, the composite z-score in [19] was found to be 3.56; in experiment [20], 0.0142. Moreover, the z-score in experiment [7] was 0.256; in [10], -0.562 (inactive); in experiment [12] it was 0.17 (inactive); in [13] it was 0.352 (inactive); in experiment [14], -0.0888 (inactive); in experiment [15], -0.297 (inactive).

Take `CCOC1=C2C(c3ccc(C)cc3)N(S(=O)(=O)c3ccc(C)cc3)CC2n2c(=O)n(-c3ccccc3)c(=O)n2C1` (stereo not given): the composite z-score worked out at 0.229 in [1]; 1.16 in [2]; 0.206 in experiment [3]; 0.933 in experiment [4]; 0.876 in experiment [5]; 0.747 in experiment [6]. For the same compound, the composite z-score is 0.53 in experiment [8]; 0.755 in experiment [9]; 0.323 in experiment [11]; 1.09 in experiment [16]; 0.0135 in experiment [17]; 0.301 in [18]. The composite z-score in experiment [19] and in [20] was 0.254 in each case. Moreover, the z-score in experiment [7] was 0.374; in experiment [10] it was 1.09 (inactive); in experiment [12], -0.576 (inactive); in [13], 1.11 (inactive); in experiment [14] it was 0.0331 (inactive); in experiment [15] it was 0.0749 (inactive).

On to `CN(C)CCCC[C@@H]1NC(=O)[C@H]2C[C@@H](C(=O)NCCCCCNC(=O)CS)[C@@H](c3ccc(O)cc3)N2C1=O`, for which the composite z-score is 0.504 in experiment [1]; -0.54 in experiment [2]; -0.0308 in experiment [3]; -0.293 in experiment [4]; 0.756 in experiment [5]; 0.421 in experiment [6]. For the same compound, the composite z-score in experiment [8] is -0.78; in [9], -0.128; in experiment [11] it was -0.22; in experiment [16], -0.175; in [17] it was -0.208; in experiment [18] it was -0.217. The composite z-score was 0.239 in [19] and 0.0878 in experiment [20]. The z-score in experiment [7] was 0.64; in experiment [10], -1.25 (inactive); in [12], -0.0046 (inactive); in [13], -0.315 (inactive); in experiment [14], 0.683 (inactive); in [15] it was -0.0503 (inactive).

Consider `O=C1C2C=CC(C(O)c3ccc(B(O)O)cc3)N(Nc3ccc([N+](=O)[O-])cc3)C2C(=O)N1c1ccccc1` (stereo not given), for which the composite z-score in [1] was 0.359; in [2] it was 1.21; in experiment [3] it was -0.164; in [4], 0.843; in [5], 1.13; in [6], 0.284. The composite z-score was 0.284 in experiment [8]; 1.11 in [9]; 0.263 in experiment [11]; 0.759 in [16]; 0.0785 in experiment [17]; 0.363 in experiment [18]. Besides, the composite z-score in [19] is 0.286; in [20], 0.221. Moreover, the z-score in experiment [7] was 0.0898; in experiment [10], 0.491 (inactive); in [12] it was -0.307 (inactive); in experiment [13], -0.0903 (inactive); in [14], -1.07 (inactive); in [15], -2.26 (inactive).

In the case of `COc1cc2c(cc1O)C(c1ccc(CN3CCCC3)cc1)N(Cc1sc3ccccc3c1Cl)CC2` (stereo not given), the composite z-score in experiment [1] is 0.423; in experiment [2], -0.18; in experiment [3] it was 0.0344; in experiment [4], 0.455; in [5], 1.03; in [6] it was 1.17. The composite z-score in experiment [8] is 0.501; in experiment [9], 0.421; in experiment [11] it was 0.0746; in experiment [16], 0.706; in experiment [17], -0.292; in experiment [18], 0.834. The figures for the composite z-score in experiment [19] and in experiment [20] were 0.309 and 0.436, respectively. The z-score in experiment [7] was -0.763; in experiment [10], 1.14 (inactive); in [12], -3.63 (inactive); in experiment [13], -0.0323 (inactive); in [14], 0.416 (inactive); in experiment [15], 0.821 (inactive).
